# Experimental data from the antibiotic and cytotoxicity screens of Wong et al. (2023).
# In all, about 39,000 compounds went through this assay and about 3,300 (8.5%) were called active. The sample as a whole holds a higher share of actives than the screen did.
# System: HepG2
# Assay: cytotoxicity call (relative viability < 0.9)
# Details: 10 µM
row,SMILES,cytotoxicity call
1,Cc1noc(C)c1S(=O)(=O)N(C)C[C@H]1Oc2c(NS(=O)(=O)c3ccccc3)cccc2C(=O)N([C@@H](C)CO)C[C@H]1C,inactive
2,CN(CC=CC#CC(C)(C)C)Cc1cccc2ccccc12.Cl,inactive
3,Cc1noc(C)c1NC(=O)N(C)C[C@@H]1Oc2c(NC(=O)Nc3cccc4ccccc34)cccc2C(=O)N([C@H](C)CO)C[C@@H]1C,inactive
4,C[C@@H]1CN([C@H](C)CO)C(=O)Cc2cc(NS(=O)(=O)c3ccc(Cl)cc3)ccc2O[C@H]1CN(C)Cc1ccc(-c2ccccc2)cc1,inactive
5,C[C@@H]1CN([C@H](C)CO)C(=O)c2cccc(NC(=O)Nc3ccc(F)cc3)c2O[C@H]1CN(C)Cc1ccc(C(=O)Nc2ccccc2N)cc1,inactive
6,CC(=O)[C@]1(O)Cc2c(O)c3c(c(O)c2[C@@H](O[C@@H]2C[C@@H](N)[C@H](O)[C@@H](C)O2)C1)C(=O)c1c(O)cccc1C3=O,active
7,C[C@@H]1CCCCO[C@@H](CN(C)CC2CCCCC2)[C@H](C)CN([C@H](C)CO)C(=O)c2cc(NC(=O)Nc3ccccc3)ccc2O1,active
8,C[C@@H]1CN([C@H](C)CO)C(=O)c2cc(NC(=O)Nc3cccc4ccccc34)ccc2O[C@@H](C)CCCCO[C@H]1CN(C)S(=O)(=O)c1ccccc1,inactive
9,CN1C(=O)c2cc(NC(=O)C3CCOCC3)ccc2OC[C@@H]2O[C@@H](CC(=O)NCCc3ccncc3)CC[C@@H]21,inactive
10,COc1ccccc1NC(=O)N(C)C[C@@H]1Oc2ncc(C#CCN(C)C)cc2C(=O)N([C@H](C)CO)C[C@@H]1C,inactive
11,COc1ccc(S(=O)(=O)Nc2ccc3c(c2)CC(=O)N([C@@H](C)CO)C[C@H](C)[C@H](CN(C)Cc2ccc(Cl)c(Cl)c2)O3)cc1,active
12,C[C@@H]1CN([C@@H](C)CO)C(=O)c2cc(NC(=O)Nc3ccc(F)cc3)ccc2O[C@H]1CN(C)Cc1ccc(C(F)(F)F)cc1,active
13,C[N+](C)(C)CCCCNC(=O)[C@@H]1C[C@@H]2C(=O)N[C@@H](CCCC[N+](C)(C)C)C(=O)N2[C@@H]1c1ccc(O)cc1,inactive
14,C[C@H]1CCCCO[C@H](CN(C)S(=O)(=O)c2cn(C)cn2)[C@@H](C)CN([C@@H](C)CO)C(=O)c2cc(NS(=O)(=O)c3ccc(F)cc3)ccc2O1,inactive
15,CN1CCCN=C1C=Cc1cccs1.O=C(O)c1cc2ccccc2c(Cc2c(O)c(C(=O)O)cc3ccccc23)c1O,inactive
16,C[C@H]1CN([C@@H](C)CO)C(=O)c2cc(NC(=O)CCC(F)(F)F)ccc2O[C@H]1CN(C)Cc1ccc(-c2ccccc2)cc1,inactive
17,COc1ccc(C#Cc2ccc([C@@H]3[C@@H](CO)N4CCCCN(S(=O)(=O)c5cn(C)cn5)C[C@H]34)cc2)cc1,inactive
18,CN1CCN(C(=O)C[C@@H]2CC[C@H]3[C@H](COc4ccc(NC(=O)c5ccc(F)c(F)c5)cc4C(=O)N3C)O2)CC1,inactive
19,Cc1ccc(S(=O)(=O)N(C)C[C@@H]2Oc3ccc(NC(=O)Nc4ccc(C(F)(F)F)cc4)cc3CC(=O)N([C@@H](C)CO)C[C@@H]2C)cc1,active
20,C[C@@H]1CCCCO[C@H](CN(C)Cc2ccc(C(F)(F)F)cc2)[C@@H](C)CN([C@H](C)CO)C(=O)c2cc(NS(C)(=O)=O)ccc2O1,inactive
21,COc1ccc(NC(=O)Nc2cccc3c2O[C@@H](CN(C)Cc2ccc(C(F)(F)F)cc2)[C@@H](C)CN([C@@H](C)CO)C3=O)cc1,inactive
22,C[C@H]1CCCCO[C@@H](CN(C)C(=O)Nc2ccc3c(c2)OCO3)[C@@H](C)CN([C@@H](C)CO)C(=O)c2cc(NC(=O)C3CCCCC3)ccc2O1,inactive
23,COc1cccc(CN(C)C[C@@H]2OCc3ccccc3-c3c(n(C)c4ccccc34)C(=O)N([C@H](C)CO)C[C@H]2C)c1,inactive
24,COc1ccc(S(=O)(=O)Nc2cccc3c2O[C@H](CN(C)S(=O)(=O)c2ccc(C)cc2)[C@H](C)CN([C@H](C)CO)C3=O)cc1,inactive
25,Cc1noc(C)c1S(=O)(=O)Nc1ccc2c(c1)C(=O)N([C@H](C)CO)C[C@@H](C)[C@@H](CN(C)Cc1ccncc1)O2,inactive

row,SMILES,cytotoxicity call
1,COc1ccc([Si](C)(C)[C@H]2[C@H](CC(=O)N(CCO)Cc3ccccc3)O[C@@]3(C(=O)N(Cc4cccc(N5C(=O)c6cccc7cccc5c67)c4)c4ccccc43)[C@@H]2C)cc1,active
2,C[C@H](CO)N1C[C@H](C)[C@H](CN(C)C(=O)Nc2ccc(C(F)(F)F)cc2)OCc2cnnn2CCCC1=O,active
3,CN(C)C(=O)N[C@H]1CN(S(C)(=O)=O)[C@H]2CCCO[C@@H]12,inactive
4,C[C@H]1CN([C@@H](C)CO)C(=O)c2cccc(NC(=O)CCCCCC(=O)Nc3ccccc3N)c2O[C@@H]1CN(C)S(=O)(=O)c1cn(C)cn1,inactive
5,C[C@@H]1CCCCO[C@H](CN(C)C(=O)Nc2ccc(C(F)(F)F)cc2)[C@H](C)CN([C@H](C)CO)C(=O)c2cc(NS(=O)(=O)c3ccc(F)cc3)ccc2O1,active
6,C[C@@H]1CN([C@H](C)CO)C(=O)c2cccc(NC(=O)Nc3ccc(C(F)(F)F)cc3)c2O[C@@H]1CN(C)C(=O)NC1CCCCC1,active
7,Cc1noc(C)c1NC(=O)N[C@@H]1C=C[C@@H](CC(=O)N2CCN(C)CC2)O[C@@H]1CO,inactive
8,C[C@@H]1CN([C@H](C)CO)C(=O)c2cc(NC(=O)c3ccccc3)ccc2O[C@@H](C)CCCCO[C@@H]1CN(C)Cc1ccc(Cl)c(Cl)c1,active
9,O=C1CSC(/N=C/c2ccccc2O)=NN1,active
10,C[C@H]1CN([C@@H](C)CO)C(=O)c2cccc(NC(=O)c3ccc(-c4nccs4)cc3)c2O[C@H]1CN(C)Cc1ccc(C(F)(F)F)cc1,inactive
11,C[C@@H]1CN([C@@H](C)CO)S(=O)(=O)c2ccc(-c3cncnc3)cc2O[C@@H]1CN(C)C(=O)Cc1ccncc1,inactive
12,COc1c(N2CC3CCCNC3C2)c(F)cc2c(=O)c(C(=O)O)cn(C3CC3)c12.Cl (centres undefined),inactive
13,O=C1O[C@@H](c2ccccc2)[C@@H](c2ccccc2)N2[C@@H](c3ccccc3OCCO)[C@]3(C(=O)Nc4ccc(C#CC5=CCCCC5)cc43)[C@@H](C(=O)O)[C@H]12,inactive
14,C[C@H]1CN([C@@H](C)CO)C(=O)Cc2cc(NC(=O)Nc3ccc(C(F)(F)F)cc3)ccc2O[C@@H]1CN(C)Cc1ccc(-c2ccccc2)cc1,inactive
15,C[C@H](CO)N1C[C@H](C)[C@@H](CN(C)C(=O)NC2CCCCC2)Oc2c(NS(=O)(=O)c3cn(C)cn3)cccc2C1=O,inactive
16,CCCC#Cc1ccc2c(c1)O[C@@H](CN(C)S(=O)(=O)c1cccc(F)c1)[C@H](C)CN([C@H](C)CO)S2(=O)=O,inactive
17,COc1ccc(S(=O)(=O)N(C)C[C@H]2OCCCC[C@H](C)Oc3ccc(NS(=O)(=O)c4ccc(Cl)cc4)cc3C(=O)N([C@H](C)CO)C[C@@H]2C)cc1,active
18,C[C@@H]1CN([C@H](C)CO)S(=O)(=O)c2ccc(C#CCN(C)C)cc2O[C@H]1CN(C)S(=O)(=O)c1cccc(F)c1,inactive
19,C[C@@H]1CN([C@H](C)CO)C(=O)c2cccc(NC(=O)C3CCCCC3)c2O[C@H]1CN(C)Cc1ccc(Cl)c(Cl)c1,inactive
20,C[C@H](CO)N1C[C@H](C)[C@@H](CN(C)Cc2ccc3c(c2)OCO3)OCCCC[C@H](C)Oc2ccc(NC(=O)CCC(F)(F)F)cc2C1=O,inactive
21,COc1ccc([Si](C)(C)[C@@H]2[C@@H](CCn3cc([C@H](O)c4ccccc4)nn3)O[C@]3(C(=O)N(C)c4c(Br)cc(C)cc43)[C@H]2C)cc1,inactive
22,COc1ccc(S(=O)(=O)N[C@H]2CC[C@H](CC(=O)N3CCN(c4ccccc4)CC3)O[C@@H]2CO)cc1,inactive
23,C[C@@H]1CN([C@@H](C)CO)C(=O)c2cc(NC(=O)C3CC3)ccc2O[C@@H]1CN(C)C(=O)Nc1ccc2c(c1)OCO2,inactive
24,COC(=O)c1c(CC[C@@H](CO)NC(=O)N[C@H](Cc2ccccc2)Cn2cc(-c3ccccc3N)nn2)oc(C(C)=O)c1C(=O)OC,inactive
25,C[C@H](CO)N1C[C@H](C)[C@H](CN(C)C(=O)c2cccnc2)Oc2cc(C#CC3(O)CCCC3)ccc2S1(=O)=O,inactive

row,SMILES,cytotoxicity call
1,N#C[C@H](c1ccccn1)N1CCOCC1,inactive
2,CC(C)NC(=O)Nc1ccc2c(c1)C(=O)N([C@H](C)CO)C[C@H](C)[C@@H](CN(C)Cc1ccc(C(F)(F)F)cc1)OCCCC[C@H](C)O2,inactive
3,Cn1cnc(CCNC(=O)C[C@@H]2CC[C@@H]3[C@H](COC[C@@H](O)CN3C(=O)Nc3ccc(C(F)(F)F)cc3)O2)c1,inactive
4,O=C(N/N=C/c1ccc(B(O)O)cc1)c1ccccc1O,inactive
5,COc1ccc(NC(=O)N(C)C[C@@H]2Oc3ccc(NS(=O)(=O)c4c(C)noc4C)cc3C(=O)N([C@H](C)CO)C[C@@H]2C)cc1,inactive
6,C[C@H]1CN([C@@H](C)CO)C(=O)c2cc(NC(=O)Cc3cn(C)c4ccccc34)ccc2O[C@H]1CN(C)Cc1ccc(-c2ccccc2)cc1,inactive
7,C[C@@H]1CCCCO[C@H](CN(C)Cc2ccc(C(F)(F)F)cc2)[C@@H](C)CN([C@@H](C)CO)C(=O)c2cc(NS(=O)(=O)c3ccc(Cl)cc3)ccc2O1,active
8,COc1ccc(CN(C)C[C@H]2OCCCC[C@H](C)Oc3ccc(NS(=O)(=O)c4ccc(Cl)cc4)cc3C(=O)N([C@H](C)CO)C[C@H]2C)cc1,inactive
9,C[C@H]1CN([C@@H](C)CO)C(=O)c2cc(NC(=O)Nc3ccccc3)ccc2O[C@H]1CN(C)C(=O)Nc1cccc2ccccc12,inactive
10,Cc1ccc(S(=O)(=O)Nc2ccc3c(c2)CC(=O)N([C@@H](C)CO)C[C@@H](C)[C@H](CN(C)S(=O)(=O)c2ccc(F)cc2)O3)cc1,inactive
11,CC(C)N(CCOc1c(Br)cc(/C=C/C(=O)NCCCOc2c(Br)cc(CCN(C)C)cc2Br)cc1Br)C(C)C,active
12,CNCCCC12CCC(c3ccccc31)c1ccccc12.Cl,active
13,C[C@@H]1CCCCO[C@@H](CN(C)Cc2ccc(Cl)c(Cl)c2)[C@@H](C)CN([C@@H](C)CO)C(=O)c2cc(NS(=O)(=O)c3ccccc3)ccc2O1,inactive
14,C[N+](C)(C)CCCCNC(=O)[C@H]1C[C@H]2C(=O)N[C@@H](CCCC[N+](C)(C)C)C(=O)N2[C@H]1c1ccc(O)cc1,inactive
15,C[C@@H]1CCCCO[C@H](CN(C)C(=O)CCC(F)(F)F)[C@@H](C)CN([C@H](C)CO)C(=O)c2cc(NC(=O)NC3CCCCC3)ccc2O1,inactive
16,C[C@H](CO)N1C[C@H](C)[C@H](CN(C)Cc2ccc(C(=O)O)cc2)Oc2c(NC(=O)Nc3ccc(C(F)(F)F)cc3)cccc2C1=O,inactive
17,COc1ccc(NC(=O)Nc2ccc3c(c2)C(=O)N([C@@H](C)CO)C[C@@H](C)[C@@H](CN(C)Cc2ccc(C(F)(F)F)cc2)O3)cc1,active
18,COc1ccccc1C(=O)Nc1ccc2c(c1)C(=O)N(C)[C@@H]1CC[C@H](CC(=O)NCc3ccc(Cl)c(Cl)c3)O[C@H]1CO2,inactive
19,C=CCOC(=O)[C@H]1[C@@H]2C(=O)O[C@@H](c3ccccc3)[C@@H](c3ccccc3)N2[C@@H](c2ccc(OCCOC(=O)[C@@H]3C[C@@H]4C(=O)N[C@@H](CC(C)C)C(=O)N4[C@@H]3c3cccc(OCCO)c3)cc2)[C@]12C(=O)Nc1ccc(I)cc12,inactive
20,C[C@H]1CCCCO[C@H](CN(C)Cc2ccc(C(F)(F)F)cc2)[C@@H](C)CN([C@@H](C)CO)C(=O)c2cc(NS(=O)(=O)c3cccs3)ccc2O1,inactive
21,C[C@@H]1CN([C@H](C)CO)S(=O)(=O)c2ccc(C#Cc3cccnc3)cc2O[C@H]1CN(C)C(=O)CN(C)C,inactive
22,COc1ccccc1S(=O)(=O)N(C)C[C@H]1Oc2cc(C#CCC(C)C)ccc2S(=O)(=O)N([C@@H](C)CO)C[C@H]1C,active
23,COCC(=O)Nc1ccc2c(c1)C(=O)N(C)[C@H]1CC[C@@H](CC(=O)NCc3ccc(OC)cc3)O[C@@H]1CO2,inactive
24,COCC#Cc1ccc2c(c1)O[C@H](CN(C)C(=O)C1CCCCC1)[C@H](C)CN([C@@H](C)CO)S2(=O)=O,inactive
